The results in this text go back to PubChem BioAssay (NCATS).

Records with an inconclusive call do not appear. Where a call stands in place of a potency, no number is given. Active and inactive are the calls of the source. The call rests on the fitted dose curve; in most records, active means well fitted inhibition curve with a large enough effect; inconclusive means small, poorly fitted or top-dose-only effect; inactive means flat fitted curve, though single readings scatter.

The test system of this assay is Zika virus NS2B-NS3 protease. The assay is described as follows: Primary screen GU AMC qHTS for Zika virus inhibitors (AID 1347154). Further: nearly all actives have a fitted effect of over 70% in size. Conditions: Zika NS2B-NS3 unlinked protease, AMC fluorogenic substrate; series mostly up to 54.1 µM. The method in brief:
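Unlinked Zika NS2B hydrophilic domain/NS3 protease domain noncovalent complex (25 nM final) in 10 mM Tris-HCl pH 8.0, 0.01% Tween 20, with AMC peptide substrate. Fluorescence (ex 340, em 450 nm) change over 15 min, room temperature; percent inhibition fitted to 4-parameter Hill equation.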
Take `COc1ccc2[nH]c3c(c2c1)CCNC3C` (configuration not stated): the Potency result is “inactive”.

As for `COc1ccc(CCN)cc1`, the Potency entry was “inactive”.

Regarding `C[N+]1([O-])CCC[C@@H]1c1cccnc1` (some centres not stated), the Potency result is “inactive”.

As to `Cn1cccc1-c1cccnc1`, the Potency result was “inactive”.

Regarding `C[C@H]1CC[C@@H]2N(C1)C[C@H]1[C@@H]3C[C@H]4[C@@H](CC(=O)[C@H]5C[C@@H](O)CC[C@@]54C)[C@@H]3CC[C@H]1[C@]2(C)O`, the Potency entry is “inactive”.

On to `CC1=C(O)C(=O)[C@@H]2O[C@@H]2C1=O`, for which the Potency result was “inactive”.

For the compound `C[C@@H]1OC(=O)[C@H]2C[C@H]3CCCC[C@@H]3[C@@H](/C=C/[C@H]3CCC[C@H](C)N3C)[C@@H]12`, the Potency result was “inactive”.

Take `CN1CCCCC1c1cccnc1` (configuration not stated): the Potency entry is “inactive”.

Turning to `c1cncc(C2CCCN2)c1` (configuration not stated), the Potency result was “inactive”.

In the case of `CN(C)Cc1c[nH]c2ccccc12`, the Potency entry was “inactive”.

Consider `CCN1C[C@]2(COC(=O)c3ccccc3N3C(=O)CC(C)C3=O)CC[C@H](OC)[C@@]34C5C[C@@H]6[C@@H](OC)C[C@@](O)(C5[C@H]6OC)[C@](O)([C@@H](OC)C23)[C@@H]14` (some centres not stated), for which the Potency result is “inactive”.

Regarding `CN(CCCC(=O)c1cccnc1)N=O`, the Potency entry is “inactive”.
